Positions count from the first letter of the chain named.

In the first assay the target is HOXD13 (Homo sapiens, UniProt P35453 263-343). The assay can be described thus: PBM; 200 nM protein, PBS. Particulars: dsDNA, one strand shown.
HOXD13 (Homo sapiens, UniProt P35453 263-343), sequence (P35453 263-343): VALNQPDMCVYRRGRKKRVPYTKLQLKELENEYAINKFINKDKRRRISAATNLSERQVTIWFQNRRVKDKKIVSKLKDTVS
With ATCGTAAC, the binding signal is 11 upbm affinity estimate (log intensity, higher = more binding, comparable within an allelic series).

In the case of TAAATGAA, the binding signal is 10.9 upbm affinity estimate (log intensity, higher = more binding, comparable within an allelic series).

For the sequence AGTATACA, the binding signal was 10.6 upbm affinity estimate (log intensity, higher = more binding, comparable within an allelic series).

Regarding AAGTTATT, the binding signal was 10.9 upbm affinity estimate (log intensity, higher = more binding, comparable within an allelic series).

With ATAACTAA, the binding signal was 10.9 upbm affinity estimate (log intensity, higher = more binding, comparable within an allelic series).

Turning to CTCGTTAC, the binding signal is 11.1 upbm affinity estimate (log intensity, higher = more binding, comparable within an allelic series).

With AATCATAT, the binding signal is 11 upbm affinity estimate (log intensity, higher = more binding, comparable within an allelic series).

With CGTTATTA, the binding signal is 11.2 upbm affinity estimate (log intensity, higher = more binding, comparable within an allelic series).

For the sequence ATTTTAAC, the binding signal is 11.2 upbm affinity estimate (log intensity, higher = more binding, comparable within an allelic series).

With AAGTGTTA, the binding signal is 10.7 upbm affinity estimate (log intensity, higher = more binding, comparable within an allelic series).

As for AATATAGT, the binding signal was 11 upbm affinity estimate (log intensity, higher = more binding, comparable within an allelic series).

Take TGATAAAA: the binding signal was 11.3 upbm affinity estimate (log intensity, higher = more binding, comparable within an allelic series).

Take ATTAAACA: the binding signal was 11.3 upbm affinity estimate (log intensity, higher = more binding, comparable within an allelic series).

As to TAATAGCA, the binding signal is 11 upbm affinity estimate (log intensity, higher = more binding, comparable within an allelic series).

For the sequence ATAACGAC, the binding signal is 11 upbm affinity estimate (log intensity, higher = more binding, comparable within an allelic series).

Take AAAATTAA: the binding signal is 10.9 upbm affinity estimate (log intensity, higher = more binding, comparable within an allelic series).

On to ATAAACGA, for which the binding signal was 11.4 upbm affinity estimate (log intensity, higher = more binding, comparable within an allelic series).

In the next assay the target is T1, PAX4 (Homo sapiens, UniProt O43316 9-242, F177V).
T1 sequence: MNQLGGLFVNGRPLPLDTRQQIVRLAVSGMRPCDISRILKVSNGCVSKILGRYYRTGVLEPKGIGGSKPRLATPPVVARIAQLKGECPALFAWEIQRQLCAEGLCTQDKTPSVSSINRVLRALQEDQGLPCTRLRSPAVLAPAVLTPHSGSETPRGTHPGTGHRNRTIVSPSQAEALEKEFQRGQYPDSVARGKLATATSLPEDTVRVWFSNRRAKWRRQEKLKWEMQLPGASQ
Nature of the assay: PBM; 200 nM protein, PBS. Particulars: dsDNA, one strand shown.
As for ATTATATG, the binding signal is 10.6 upbm affinity estimate (log intensity, higher = more binding, comparable within an allelic series).

With ATATTATG, the binding signal is 10.7 upbm affinity estimate (log intensity, higher = more binding, comparable within an allelic series).

Take ATGATATA: the binding signal was 10.7 upbm affinity estimate (log intensity, higher = more binding, comparable within an allelic series).

Consider ATATACAT, for which the binding signal was 10.6 upbm affinity estimate (log intensity, higher = more binding, comparable within an allelic series).

As to CTAATATA, the binding signal was 10.8 upbm affinity estimate (log intensity, higher = more binding, comparable within an allelic series).

Consider ATAATTCA, for which the binding signal was 10.7 upbm affinity estimate (log intensity, higher = more binding, comparable within an allelic series).

On to ATTGTATA, for which the binding signal was 10.5 upbm affinity estimate (log intensity, higher = more binding, comparable within an allelic series).

Regarding ATATAATC, the binding signal was 10.6 upbm affinity estimate (log intensity, higher = more binding, comparable within an allelic series).

The next assay deals with HOXA4 (Homo sapiens, UniProt Q00056 201-287). The assay can be described thus: PBM; 200 nM protein, PBS. Particulars: dsDNA, one strand shown.
HOXA4, sequence (Q00056 201-287): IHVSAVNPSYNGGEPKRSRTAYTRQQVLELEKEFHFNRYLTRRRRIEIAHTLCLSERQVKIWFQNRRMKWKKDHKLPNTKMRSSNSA
For ATTTCTTA, the binding signal was 11.1 upbm affinity estimate (log intensity, higher = more binding, comparable within an allelic series).

As for ATCATGTC, the binding signal was 11 upbm affinity estimate (log intensity, higher = more binding, comparable within an allelic series).

Consider AGCAAATC, for which the binding signal was 10.9 upbm affinity estimate (log intensity, higher = more binding, comparable within an allelic series).

Regarding TCCTTTAA, the binding signal was 11.1 upbm affinity estimate (log intensity, higher = more binding, comparable within an allelic series).

On to ACGAAATA, for which the binding signal is 10.7 upbm affinity estimate (log intensity, higher = more binding, comparable within an allelic series).

On to AAGATAAC, for which the binding signal is 10.8 upbm affinity estimate (log intensity, higher = more binding, comparable within an allelic series).

For the sequence CATATGTA, the binding signal was 10.8 upbm affinity estimate (log intensity, higher = more binding, comparable within an allelic series).

In the case of CTTAAAAG, the binding signal is 10.4 upbm affinity estimate (log intensity, higher = more binding, comparable within an allelic series).

Regarding GATTTGAA, the binding signal was 10.8 upbm affinity estimate (log intensity, higher = more binding, comparable within an allelic series).

CAAGATAA: the binding signal is 10.9 upbm affinity estimate (log intensity, higher = more binding, comparable within an allelic series).

Turning to ATTCAAGC, the binding signal was 11 upbm affinity estimate (log intensity, higher = more binding, comparable within an allelic series).

In the case of CTTAGTTA, the binding signal is 11 upbm affinity estimate (log intensity, higher = more binding, comparable within an allelic series).

AAGATTGT: the binding signal was 10.7 upbm affinity estimate (log intensity, higher = more binding, comparable within an allelic series).

In another assay the target is HOXD13 (Homo sapiens, UniProt P35453 263-343, T313A). The assay can be described thus: PBM; 200 nM protein, PBS. Particulars: dsDNA, one strand shown.
HOXD13 (Homo sapiens, UniProt P35453 263-343, T313A), sequence (P35453 263-343 T313A): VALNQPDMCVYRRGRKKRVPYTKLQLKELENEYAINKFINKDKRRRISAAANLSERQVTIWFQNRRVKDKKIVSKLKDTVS
In the case of ATCGTAAC, the binding signal is 10.9 upbm affinity estimate (log intensity, higher = more binding, comparable within an allelic series).

For TAAATGAA, the binding signal is 10.9 upbm affinity estimate (log intensity, higher = more binding, comparable within an allelic series).

Turning to AGTATACA, the binding signal is 10.7 upbm affinity estimate (log intensity, higher = more binding, comparable within an allelic series).

As to AAGTTATT, the binding signal is 10.8 upbm affinity estimate (log intensity, higher = more binding, comparable within an allelic series).

For the sequence ATAACTAA, the binding signal was 11 upbm affinity estimate (log intensity, higher = more binding, comparable within an allelic series).

For the sequence CTCGTTAC, the binding signal is 10.9 upbm affinity estimate (log intensity, higher = more binding, comparable within an allelic series).

In the case of AATCATAT, the binding signal was 11 upbm affinity estimate (log intensity, higher = more binding, comparable within an allelic series).

For CGTTATTA, the binding signal was 11.1 upbm affinity estimate (log intensity, higher = more binding, comparable within an allelic series).

For the sequence AATATAGT, the binding signal was 11.1 upbm affinity estimate (log intensity, higher = more binding, comparable within an allelic series).

For TGATAAAA, the binding signal was 11.2 upbm affinity estimate (log intensity, higher = more binding, comparable within an allelic series).

Regarding ATTAAACA, the binding signal is 11.2 upbm affinity estimate (log intensity, higher = more binding, comparable within an allelic series).

For ATAACGAC, the binding signal was 10.8 upbm affinity estimate (log intensity, higher = more binding, comparable within an allelic series).

For the sequence AAAATTAA, the binding signal is 10.8 upbm affinity estimate (log intensity, higher = more binding, comparable within an allelic series).

Turning to ATAAACGA, the binding signal is 11.2 upbm affinity estimate (log intensity, higher = more binding, comparable within an allelic series).

The target in another assay is T2, PAX4 (Homo sapiens, UniProt O43316 9-242, R227W).
T2 sequence: T1 sequence with V169F, R219W
The assay can be described thus: PBM; 200 nM protein, PBS. Particulars: dsDNA, one strand shown.
For ATATTATG, the binding signal is 10.9 upbm affinity estimate (log intensity, higher = more binding, comparable within an allelic series).

For CTAATATA, the binding signal was 10.9 upbm affinity estimate (log intensity, higher = more binding, comparable within an allelic series).

For ATAATTCA, the binding signal was 10.9 upbm affinity estimate (log intensity, higher = more binding, comparable within an allelic series).

For the origin of these results see publication PMC11006913.
